Unmarked numbers belong to inactive results. The source made the active and inactive calls. No stated cut-off is given here; in the data, active means inhibition above about 31%; inactive means the rest.
Target: N-formyl peptide receptor 2 (Homo sapiens) (UniProt P25090)
Assay: FPRL1 fluorescent ligand binding inhibitors, cell-based, flow cytometry, single concentration (AID 765)
Conditions: FPRL1-expressing cells, stronger effect = higher value; at 5.1 µM unless noted

N-formyl peptide receptor 2 (Homo sapiens), sequence (P25090 whole entry, looked up): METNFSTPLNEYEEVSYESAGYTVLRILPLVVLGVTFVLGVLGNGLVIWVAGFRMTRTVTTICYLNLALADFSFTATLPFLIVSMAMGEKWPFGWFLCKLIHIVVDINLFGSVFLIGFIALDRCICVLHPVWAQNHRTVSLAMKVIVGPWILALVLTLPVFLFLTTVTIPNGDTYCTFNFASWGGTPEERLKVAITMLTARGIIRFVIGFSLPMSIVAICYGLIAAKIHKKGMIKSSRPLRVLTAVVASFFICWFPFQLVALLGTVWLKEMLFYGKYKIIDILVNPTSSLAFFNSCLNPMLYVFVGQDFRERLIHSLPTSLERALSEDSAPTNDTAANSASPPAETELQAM

| Structure (SMILES) | inhibition |
| --- | --- |
| O=C(c1ccc(Cl)cc1)N1CCN(c2nc(-c3ccccc3)c3ccccc3n2)CC1 | 1.6% [at 5.2 µM] |
| Cc1ccc(-c2cc(C(F)F)nc(N3CCN(c4ccccc4)CC3)n2)cc1 | 21.3% [at 5.8 µM] |
| COc1ccc(-c2cn3cccnc3n2)cc1NC(=O)c1cc(Br)ccc1Cl | 4.3% [at 4.9 µM] |
| FC(F)(F)c1nc(N2CCN(Cc3ccccc3)CC2)nc2c1CCCCC2 | 11.8% [at 5.7 µM] |
| COc1ccc(-c2cn3cccnc3n2)cc1NC(=O)c1ccc(C(C)(C)C)cc1 | -1% [at 5.6 µM] |
| FC(F)(F)c1cc(-c2cccs2)nc(N2CCN(Cc3ccccc3)CC2)n1 | 12.5% [at 5.5 µM] |
| COc1ccc(-c2cn3cccnc3n2)cc1NC(=O)c1ccco1 | -8.1% [at 6.7 µM] |
| Clc1cccc(-c2nc(N3CCN(c4ccccn4)CC3)nc3c2COc2ccccc2-3)c1 | -0.8% [at 4.9 µM] |
| O=C(C1CCCCC1)N1CCN(c2nc(-c3ccccc3Cl)c3cc(Br)ccc3n2)CC1 | -6.3% [at 4.3 µM] |
| CC1(C)CC(=O)c2cnc(N3CCN(Cc4ccc5c(c4)OCO5)CC3)nc2C1 | -3.3% [at 5.6 µM] |
| O=C(O)/C=C\C(=O)N1CCN(c2nc(-c3ccccc3)c3cc(Br)ccc3n2)CC1 | 15.8% [at 4.8 µM] |
| COc1ccc(-c2cn3cccnc3n2)cc1NC(=O)c1ccc(F)c(F)c1 | -13.5% [at 5.8 µM] |
| COc1ccc(-c2cc(-c3ccc(F)cc3)nc(N3CCN(C)CC3)n2)cc1 | -2.6% [at 5.9 µM] |
| COc1ccc(-c2cn3cccnc3n2)cc1NC(=O)c1ccccc1Br | 3.2% [at 5.3 µM] |
| Cc1ccc(C(=O)N2CCN(c3nc(-c4ccccc4)c4cc(Br)ccc4n3)CC2)cc1 | 18% [at 4.6 µM] |
| COc1ccc(-c2cn3cccnc3n2)cc1NC(=O)C1CCCCC1 | 1.2% [at 6.3 µM] |
| COc1ccc(-c2nc(N3CCN(C)CC3)[nH]c(=O)c2C#N)cc1 | -9.7% [at 6.8 µM] |
| COc1ccc(-c2cn3cccnc3n2)cc1NC(=O)c1ccc(Cl)cc1 | 3% [at 5.9 µM] |
| CCC(=O)Nc1cc(-c2cn3cccnc3n2)ccc1OC | 41.3% [at 7.5 µM] (active) |

| Structure (SMILES) | inhibition |
| --- | --- |
| O=C(O)CCC(=O)N1CCN(c2nc(-c3ccccc3)c3ccccc3n2)CC1 | -3.2% [at 5.7 µM] |
| COc1ccc(C2CC(=O)c3cnc(N4CCN(Cc5ccc6c(c5)OCO6)CC4)nc3C2)c(OC)c1 (configuration not stated) | -2.7% [at 4.4 µM] |
| CCOC(=O)N1CCN(c2nc(-c3cccc(OC)c3)cc(C(F)(F)F)n2)CC1 | -16.3% [at 5.4 µM] |
| CCOC(=O)N1CCN(c2nc(-c3ccccc3Cl)c3cc(Br)ccc3n2)CC1 | -4.5% [at 4.7 µM] |
| Clc1cccc(-c2nc(N3CCN(c4ccccc4)CC3)nc3c2COc2ccccc2-3)c1 | -0.8% [at 4.9 µM] |
| CC(C)(C)OC(=O)N1CCN(c2nc(-c3ccccc3)c3cc(Br)ccc3n2)CC1 | -2.1% [at 4.7 µM] |
| COc1ccc(-c2cn3cccnc3n2)cc1NC(=O)c1ccccc1F | 0.8% [at 6.1 µM] |
| COc1ccc(-c2cn3cccnc3n2)cc1NC(=O)c1ccc(OC)c(OC)c1 | -6% [at 5.5 µM] |
| COc1ccc(-c2cn3cccnc3n2)cc1NC(=O)c1ccc(Br)cc1 | -12.5% [at 5.3 µM] |
| COc1ccc(-c2cn3cccnc3n2)cc1NC(=O)c1cccc(C(F)(F)F)c1 | 3.7% [at 5.4 µM] |
| Cc1ccccc1N1CCN(c2nc(-c3ccccc3)c3cc(Br)ccc3n2)CC1 | 0.2% [at 4.8 µM] |
| COc1ccc(-c2cn3cccnc3n2)cc1NC(=O)c1c(-c2ccccc2Cl)noc1C | 13.3% [at 4.8 µM] |
| Clc1ccccc1N1CCN(c2nc(-c3ccccc3)c3cc(Br)ccc3n2)CC1 | 5.1% [at 4.6 µM] |
| COc1ccccc1N1CCN(c2nc(-c3ccc(F)cc3)cc(C(F)(F)F)n2)CC1 | -8.4% |
| COc1ccc(-c2cn3cccnc3n2)cc1NC(=O)CCc1ccccc1 | 16% [at 6 µM] |
| Clc1ccccc1-c1nc(N2CCN(c3ccccc3)CC2)nc2ccc(Br)cc12 | -7.9% [at 4.6 µM] |
| COc1ccc(CC(=O)Nc2cc(-c3cn4cccnc4n3)ccc2OC)cc1 | 64.2% [at 5.7 µM] (active) |
| COc1ccc(-c2cn3cccnc3n2)cc1NC(=O)C1CCCC1 | 34.6% [at 6.6 µM] (active) |
